hcGAS inh: blocks human cGAS activity; AID 1259398; inhibition, % at 12.5 µM; recombinant h-cGAS, ATP depletion, Kinase-Glo luminescence; 0.081% of 290,000 active
Target sequence (Q8N884 whole entry, looked up): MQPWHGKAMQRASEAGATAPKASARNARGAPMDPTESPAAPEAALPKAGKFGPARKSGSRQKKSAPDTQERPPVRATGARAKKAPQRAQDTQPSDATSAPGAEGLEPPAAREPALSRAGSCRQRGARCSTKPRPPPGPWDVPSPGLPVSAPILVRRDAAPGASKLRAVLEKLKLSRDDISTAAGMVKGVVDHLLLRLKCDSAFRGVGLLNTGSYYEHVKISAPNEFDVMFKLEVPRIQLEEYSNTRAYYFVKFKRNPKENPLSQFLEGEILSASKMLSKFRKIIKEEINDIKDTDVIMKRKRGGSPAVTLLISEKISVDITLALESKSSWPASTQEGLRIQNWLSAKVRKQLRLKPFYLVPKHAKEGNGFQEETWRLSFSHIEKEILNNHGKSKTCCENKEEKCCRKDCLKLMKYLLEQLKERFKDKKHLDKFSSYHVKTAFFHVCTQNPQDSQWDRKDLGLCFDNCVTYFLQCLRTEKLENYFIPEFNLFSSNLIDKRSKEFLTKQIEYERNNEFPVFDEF
NPYLR7 agonist: mosquito NPYLR7 agonism. activation, % at 10 µM. HEK293T NPYLR7/Galpha15, GCaMP6s calcium fluorescence. AID 1259423. 0.15% of 270,000 active; in the data active = activation above about 40%
mcGAS lum: mouse cGAS inhibition by luminescence; 0.15% of 160,000 active; AID 1259399; Q8C6L5; inhibition, % at 12.5 µM; recombinant cGAS, Kinase-Glo ATP depletion luminescence
Large screens that a line does not name were inactive; ! = a repeat was not active. The list is not random: actives were taken first. Their share in the collection is about 0.28%. Cut-off read from the data, not from the text of the source, unless noted: active = inhibition above about 40%; inactive = the rest.

COc1ccc(CN2C3CCC2CC(NC(=O)C24CC[C@@](C)(C(=O)O2)C4(C)C)C3)c(OC)c1 (stereo partly specified)	mcGAS lum 76
CC[n+]1c2ccccc2cc2ccccc21	none (no result: mcGAS lum)
Cc1nc(SCc2ccc(Cl)cc2)c(C#N)c(C)c1C	none
CCOc1cc2c(C#N)c(N(CC(C)C)CC(C)C)nc(N)c2c(N)n1	none (no result: mcGAS lum)
COc1ccc(OC)c(CCNc2nc3cnc(-c4ccc(Cl)cc4)cc3n2C)c1	NPYLR7 agonist 83
COCC(=O)N1CCN(c2cc(Oc3ccc(F)cc3F)ncn2)CC1C (stereo unspecified)	none
N#CC1C(=N)C(C#N)(C#N)C(c2cccs2)C2CSCC=C12 (stereo unspecified)	none (no result: mcGAS lum)
Cc1c(C(=O)O)cnc2c([N+](=O)[O-])cnn12	hcGAS inh 41.1
N#Cc1c(C(F)(F)F)cc(=O)n2c1[nH]c1ccccc12	hcGAS inh 46.0 (no result: mcGAS lum)
Cc1ccc(NC(=O)N(CC(=O)N(Cc2ccc(F)cc2)Cc2ccc(C)o2)CC2CCCO2)c(C)c1 (stereo unspecified)	hcGAS inh 89.1
O=C(Nc1cccc(C(=O)Nc2ccc(S(=O)(=O)O)c3cc(S(=O)(=O)O)cc(S(=O)(=O)O)c23)c1)Nc1cccc(C(=O)Nc2ccc(S(=O)(=O)O)c3cc(S(=O)(=O)O)cc(S(=O)(=O)O)c23)c1	mcGAS lum 85.7
O=[N+]([O-])c1cc([N+](=O)[O-])c2oc(-c3ccccc3)c(Br)c2c1O	hcGAS inh 82, mcGAS lum 91
COc1cccc(-c2nc3ccc(Br)cn3c2NCc2ccccc2)c1	mcGAS lum 89!
COc1ccc(CNC(=O)c2sc3nc4c(c(C(F)(F)F)c3c2N)CN(C(C)=O)CC4)cc1	none (no result: mcGAS lum)
Cc1cc(C(=O)NCC(O)COc2ccc(F)cc2)c2[nH]ncc2c1 (stereo unspecified)	none (no result: mcGAS lum)
COc1cc(C=C(C#N)S(=O)(=O)c2ccc(F)cc2)cc(Br)c1O	NPYLR7 agonist 182.8 (no result: mcGAS lum)
Cn1nc(-c2ccc(F)cc2)nc2c(=O)n(C)c(=O)nc1-2	mcGAS lum 67
CNC(=O)CSc1nnc(N2CCN(C(=O)c3c(F)cccc3Cl)CC2)s1	none
COCCn1cc(OC(C)=O)c2c1nc(C)n1c3ccccc3nc21	none (no result: mcGAS lum)
CC(=O)N1CCc2c(sc(NC(=O)C3=COCCO3)c2-c2nc3ccccc3s2)C1	none (no result: mcGAS lum)
CN1C(=CC=C(C#N)C#N)C=Cc2ccccc21	none (no result: mcGAS lum)
Cc1ccccc1-n1c(C)nnc1SCc1ccc(C(=O)NCc2ccc(F)cc2)cc1	none
O=C(Cn1ccc2ccc(Cl)cc21)Nc1ccnn1C1CCS(=O)(=O)C1 (stereo unspecified)	none (no result: mcGAS lum)
COc1cc(C=C(C#N)S(=O)(=O)c2cc(Br)ccc2Br)ccc1O	NPYLR7 agonist 170 (no result: mcGAS lum)
COc1ccc(C2=Nc3ncnn3C(c3ccc(Cl)cc3)C2)cc1OC (stereo unspecified)	none (no result: mcGAS lum)
CC(CO)CSC(C)c1ccc(C#N)cc1 (stereo unspecified)	none (no result: mcGAS lum)
COC(=O)c1nc2n(n1)-c1ccccc1S(=O)(=O)N2	hcGAS inh 57.0 (no result: mcGAS lum)
N#CC1C(=N)Oc2cc(O)ccc2C1c1ccncc1 (stereo unspecified)	NPYLR7 agonist 85
CCOC(=O)N1CCN(c2ccc(/C=C(\C#N)c3nc4ccccc4s3)o2)CC1	none (no result: mcGAS lum)
COc1ccc(C(NC(=O)C2CCN(CCOc3ccccc3OC)CC2)c2ccccc2C)cn1 (stereo unspecified)	none
Cc1cc2c(c(=O)o1)C(c1c(F)cccc1Cl)C(C#N)C(=N)O2 (stereo unspecified)	none
CCOc1cc(/C=C2\C(=N)N3N=CSC3=NC2=O)cc(Br)c1OC(=O)c1ccccc1	NPYLR7 agonist 73.6 (no result: mcGAS lum)
O=C(O)c1c[nH]c2cc(C(F)(F)F)ccc2c1=O	none
O=C(CCn1ccc(=O)[nH]c1=O)Nc1cccc(-c2cn3c(n2)SCC3)c1	none (no result: mcGAS lum)
Cc1nn(C)c(C)c1CC(C)NC(=O)N(C)Cc1ccncc1 (stereo unspecified)	none
COCc1cc(C)nc(OCC(=O)N/N=C\c2cc(Br)c(O)c(Br)c2)c1C#N	none
N#CCSc1cn(CC(=O)N2CCCCC2)c2ccccc12	none
COc1cc(/C=C2\SC(=S)N(C(CC(=O)O)C(=O)O)C2=O)ccc1O (stereo unspecified)	NPYLR7 agonist 68
Cc1cccc(NS(=O)(=O)c2c(C)nn(C)c2Cl)c1C(=O)O	none (no result: mcGAS lum)
C[C@@H]1OC(O[C@H]2[C@H](OC(=O)[C@]34CCC(C)(C)CC3C3=CCC5[C@@]6(C)CC[C@H](OC7O[C@@H](C)[C@H](O[C@@H]8OC[C@@H](O)[C@H](O)[C@H]8O)[C@@H](O)[C@H]7O)C(C)(C)C6CC[C@@]5(C)[C@]3(C)CC4O)OC[C@H](O)[C@H]2O)[C@H](O)[C@H](O)[C@H]1O[C@@H]1O[C@H](CO)[C@@H](O)[C@H](O)[C@H]1O (stereo partly specified)	NPYLR7 agonist 54.1 (no result: mcGAS lum)
Cn1c(C2CCN(S(C)(=O)=O)CC2)nn(CC(=O)c2ccccc2)c1=O	none
CCOc1ccc(NC(=O)CC(C)O)cc1 (stereo unspecified)	none (no result: mcGAS lum)
COc1ccc(C)cc1NC(=O)Cn1cnc2cc(Cl)ccc2c1=O	none (no result: mcGAS lum)
Cc1ccc(C2=NOC(CN(C)C(=O)NC(C)C)C2)cc1 (stereo unspecified)	none
O=c1c(O)c(-c2ccccc2)oc2cccc(O)c12	none (no result: mcGAS lum)
Cn1cnc(-c2ccc(F)cc2)cc1=O	none
CC(C)(C)c1ccc(S(=O)(=O)Nc2cc(Sc3ncn[nH]3)c(O)c3ccccc23)cc1	none
CCOC(=O)Cc1cc(=O)n2[nH]cc(-c3cccc(Br)c3)c2n1	hcGAS inh 62.5 (no result: mcGAS lum)
N#Cc1cccc(C(=O)N2CCN(C(c3ccccc3)c3ccc(Br)cc3)CC2)c1 (stereo unspecified)	NPYLR7 agonist 42
N#Cc1cccc(C(=O)N2CCN(C(c3ccccc3)c3ccccc3)CC2)c1	none
Cc1nnc(-c2cc3ccccc3n2CC(=O)Nc2ccc(Cl)cc2)o1	none
CC(C)Cc1cnc2c(c1SCc1ccccn1)c(=O)n(C)c(=O)n2C	none
Fc1ccccc1C1NCCc2cc3c(cc21)OCCO3 (stereo unspecified)	none (no result: mcGAS lum)
Nc1nc(Cl)nc2c1ncn2[C@@H]1O[C@H](CO)[C@H](O)C1O (stereo partly specified)	NPYLR7 agonist 97
CNC[C@H](O)c1ccc(O)c(O)c1	NPYLR7 agonist 82.6
Brc1ccsc1/C=C/c1cccs1	none (no result: mcGAS lum)
CCOc1ccc(NC(C)=O)cc1	NPYLR7 agonist 71! (no result: mcGAS lum)
Nc1c(S(=O)(=O)O)cc(Nc2cccc3ccccc23)c2c1C(=O)c1ccccc1C2=O	none (no result: mcGAS lum)
COC(=O)C1=C(C)NC(C)=C(C(=O)OC)C1c1ccccc1[N+](=O)[O-]	mcGAS lum 50.9
O=C(Nc1ccc(Cl)c(Cl)c1)N(CC(=O)N1c2ccccc2-n2cccc2C1c1ccco1)C1CC1 (stereo unspecified)	none
Oc1cccc2ccc(Nc3ccccn3)nc12	hcGAS inh 57
Cc1nc2ccc(N)cc2s1	none
OC1c2ccccc2-c2c3c(cc4c2C1NCC4)OCO3 (stereo unspecified)	hcGAS inh 42, mcGAS lum 44
CCOc1ccc(-n2nnc(C(=O)NCC3CCCO3)c2C)cc1 (stereo unspecified)	none
COc1ccccc1-c1cc(C(=O)NCCN2CCCCC2)nc2cc(-c3ccc(Cl)cc3)nn12	none
CNc1nc2cnc(-c3ccc(OC)c(OC)c3)cc2n1Cc1ccccc1	none
COc1cccc(-c2nc3ccc(Cl)cn3c2NCc2ccccc2)c1	none
N#CC(C#N)=C1C=C2C=C(N3CCCCC3)CCC2CC1 (stereo unspecified)	NPYLR7 agonist 116
O=C(CN1CCOCC1)N1N=C(c2ccc(Br)cc2)CC1c1nc2ccccc2[nH]1 (stereo unspecified)	none
Cc1ccc2oc(-c3cccc(NC(=O)c4ccccc4C)c3C)nc2c1	none
O=c1oc(-c2ccccc2Br)nc2ccccc12	none

Assay outcomes: PubChem, Fisher Drug Discovery Resource Center
